Source: PubChem BioAssay
Active and inactive are the calls of the source.

What follows are compounds tested on XIP peptide (Xip251-270) binding (assay: small-molecule binders of XIP peptide, primary screen, biochemical, small-molecule microarray, fluorescence 635/667 nm, 0.1 µg/mL protein (AID 1182)). Conditions: fluorescent protein binding, 635 nm, higher = more signal, called active from +8 up or from −8 down.
With `O=C1OCC=C[C@H]2OC34C=CCN(c5ccc6ccccc6c5)C(=O)[C@H]3N(CCCCCCO)C(=O)[C@@H]4[C@@H]12` (stereo partly specified) the composite z-score was 0.458 (inactive).
In the case of `CC(=O)N1Cc2ccccc2C[C@@]2(COC(c3ccc(OCCCO)cc3)=N2)C1=O`, the composite z-score is reported as 1.44 (inactive).
In the case of `CCCCCC1=C2CNC(CCC)(C(=O)OC)C=C2C(C)C1=O` (stereo unspecified), the composite z-score is reported as 0.455 (inactive).
In the case of `COC(=O)[C@@]1(Cc2ccc(OC)cc2)[C@H]2c3cc(C(=O)N4CCCC4)n(Cc4ccc(OC)c(OC)c4)c3C[C@H]2CN1C(=O)c1ccccc1`, the composite z-score is reported as 1.27 (inactive).
With `CCCC[C@H]1OB(O)C[C@H]2C1=C(COc1ccccc1)C[C@H]1C(=O)N(C)C(=O)[C@H]12` the composite z-score was -0.146 (inactive).
In the case of `C=C(CCCC)C(=O)CC[C@H](OC(C)=O)c1cccc(OCCO)c1`, the composite z-score is reported as 0.162 (inactive).
For `CCCCC(O)C1C=CC2C(=O)N(c3ccccc3)C(=O)C2N1Nc1ccccc1F` (stereo unspecified), the composite z-score was 0.335 (inactive).
For `CN(C)CCCCCCNC(=O)[C@@H]1C[C@@H]2C(=O)N[C@@H](CCCCN)C(=O)N2[C@@H]1c1cccc(OCCO)c1`, the composite z-score was 3.64 (inactive).
In the case of `O=C(NCc1ccccc1)[C@@H]1c2ccccc2C(=O)N(CC23CC4CC(CC(C4)C2)C3)[C@H]1c1ccc(CO)cc1`, the composite z-score is reported as 0.149 (inactive).
In the case of `COc1ccc(C(=O)Nc2ccc(CN3C(=O)[C@@]4(O[C@@H](CCn5cc([C@H](O)c6ccccc6)nn5)[C@H]([Si](C)(C)c5ccc(OC)cc5)[C@H]4C)c4ccccc43)cc2)cc1`, the composite z-score is reported as 0.0679 (inactive).
In the case of `C=C/C=C/[C@H]1C(=C)CN([C@@H](Cc2ccccc2)C(=O)OC)[C@@H]1[C@H](O)Cc1ccccc1`, the composite z-score is reported as -0.245 (inactive).
For `CCCCCN1CC=CC23O[C@@H]4/C=C\CCCOC(=O)C4[C@H]2C(=O)N(C(CO)C(C)C)[C@@H]3C1=O` (stereo partly specified), the composite z-score was -0.0186 (inactive).
`CS(=O)(=O)CCOC(=O)C1=CC(CCCO)=CC(c2ccc(CN3CCCC3)cc2)N(Cc2cc3c(cc2Br)OCO3)C=C1C(=O)OCCS(C)(=O)=O` (stereo unspecified) was tested, and the composite z-score was 0.597 (inactive).
For `C=CC[C@]1(C(=O)NCCCOC)N=C(c2ccc(OCCCO)cc2)O[C@H]1c1ccccc1N=[N+]=[N-]`, the composite z-score was 0.403 (inactive).
With `[N-]=[N+]=NCc1ccccc1[C@@H]1OC(c2ccc(OCCCO)cc2)=N[C@]1(CCS(=O)(=O)c1ccccc1)C(=O)NCc1ccccc1` the composite z-score was 0.212 (inactive).
With `CCCC=C(CCC)[C@@H](NC(=O)Oc1ccc(F)cc1)c1ccc(C(=O)OC)cc1` the composite z-score was 0.814 (inactive).
For `CCCCCN1CC=CC23O[C@@H]4/C=C\CCCOC(=O)C4[C@H]2C(=O)N(CCCO)[C@@H]3C1=O` (stereo partly specified), the composite z-score was 1.75 (inactive).
For `CC(C)(C)OC(=O)CC[C@@]1(C(N)=O)N=C(c2ccc(OCCCO)cc2)O[C@@H]1c1ccccc1`, the composite z-score was 0.222 (inactive).
`C=C(COC)/C(=C/C[C@H](OC(=O)c1ccncc1)c1ccc(OCCO)cc1)c1cnc2ccccc2c1` was tested, and the composite z-score was 0.908 (inactive).
`CCCCC=C[C@@H](NC(=O)Oc1cccc(C(F)(F)F)c1)c1ccccc1` was tested, and the composite z-score was -0.361 (inactive).
For `O=C1[C@H]2C=C(Br)[C@H](C[C@@H]2c2ccccc2)[C@@]12CO2`, the composite z-score was 0.122 (inactive).
In the case of `CC(C)(C)OC(=O)CC[C@]1(C(=O)NCC(O)CO)COC(c2ccc(OCCCO)cc2)=N1` (stereo partly specified), the composite z-score is reported as 0.273 (inactive).
In the case of `COc1cc2c(cc1O)C(C1CC1)N(Cc1cc3c(cc1Br)OCO3)CC2` (stereo unspecified), the composite z-score is reported as 0.411 (inactive).
In the case of `C=CCNC(=O)[C@@H]1[C@H]2C(=O)O[C@H](c3ccccc3)[C@H](c3ccccc3)N2[C@H](c2ccc(OCCO)cc2)[C@@]12C(=O)Nc1ccc(C#Cc3ccc(OC)cc3)cc12`, the composite z-score is reported as 1.37 (inactive).
With `COC(=O)[C@@]1(Cc2ccc(F)cc2)[C@H]2c3cc(C(=O)N4CCCC4)n(Cc4cc(C)n(C)n4)c3C[C@H]2CN1C(=O)c1ccccc1` the composite z-score was 1.55 (inactive).
With `CC(C)c1ccc(NN2C(C(O)c3cc(C(F)(F)F)cc(C(F)(F)F)c3)C=CC3C(=O)N(c4ccccc4)C(=O)C32)cc1` (stereo unspecified) the composite z-score was 0.544 (inactive).

These compounds were tested on XIP peptide (Xip251-270) (assay: small-molecule binders of XIP peptide, primary screen, biochemical, small-molecule microarray, fluorescence 635/667 nm, 0.5 µg/mL protein (AID 1183)). Conditions: small-molecule microarray binding, fluorescence 635 nm; higher = more signal.
`O=C(C1N=C(c2ccc(OCCCO)cc2)N(c2ccccc2)O1)N1CCOCC1` (stereo unspecified) showed a composite z-score of 0.206.
`CC(C)N1C(=O)c2ccccc2[C@](C)(C(=O)NCc2ccccc2)[C@@H]1c1ccc(CO)cc1` showed a composite z-score of 0.48.
In the case of `COCCn1c(C(=O)N2CCCC2)cc2c1C[C@H]1CN(C(=O)c3ccccc3)[C@@](Cc3ccc(F)cc3)(C(=O)OC)[C@@H]21`, the composite z-score is reported as 0.794.
Work on `C=C(/C(=C/C[C@@H](OC(C)=O)c1ccc(OCCO)cc1)c1cnc2ccccc2c1)C(C)C` yielded a composite z-score of 0.178.
For `[N-]=[N+]=NCc1ccccc1C[C@]1(C(=O)N2CCOCC2)N=C(c2ccc(OCCCO)cc2)O[C@H]1c1ccccc1N=[N+]=[N-]`, the composite z-score was 0.229.
`CC(=O)NCCCC[C@@H]1NC(=O)[C@@H]2C[C@H](C(=O)NCCCCCCNC(=O)CS)[C@H](c3cccc(OCCO)c3)N2C1=O` gave a composite z-score of 0.669.
For `C=CCOC(=O)[C@@H]1[C@H]2C(=O)O[C@H](c3ccccc3)[C@H](c3ccccc3)N2[C@H](c2ccc(OCCOC(=O)[C@@H]3C[C@@H]4C(=O)N[C@@H](CCCC[N+](C)(C)C)C(=O)N4[C@@H]3c3cccc(OCCO)c3)cc2)[C@@]12C(=O)Nc1ccc(I)cc12`, the composite z-score was 0.786.
Work on `CC(C)C[C@H]1NC(=O)[C@@]23C(=O)N[C@@H](Cc4ccccc4)C2[C@H](C)[C@@]2(C)O[C@H]2C3/C=C/C/C=C\CNC(=O)[C@H](Cc2ccccc2)NC1=O` (stereo partly specified) yielded a composite z-score of 0.725.
Compound `C=CCN1C(=O)[C@]2(O[C@H](CCO)[C@@H]([Si](C)(C)c3ccc(OC)cc3)[C@@H]2C)c2cc(N3C(=O)c4cccc5cccc3c45)ccc21` has a composite z-score of 0.749.
In the case of `O=C1OCC=C[C@H]2OC34C=CCN(c5ccc6ccccc6c5)C(=O)[C@H]3N(CCCCCCO)C(=O)[C@@H]4[C@@H]12` (stereo partly specified), the composite z-score is reported as 0.2.
For `CC(=O)N1Cc2ccccc2C[C@@]2(COC(c3ccc(OCCCO)cc3)=N2)C1=O`, the composite z-score was 0.81.
`CCCCCC1=C2CNC(CCC)(C(=O)OC)C=C2C(C)C1=O` (stereo unspecified) gave a composite z-score of -0.0874.
For `COC(=O)[C@@]1(Cc2ccc(OC)cc2)[C@H]2c3cc(C(=O)N4CCCC4)n(Cc4ccc(OC)c(OC)c4)c3C[C@H]2CN1C(=O)c1ccccc1`, the composite z-score was 0.653.
Work on `CCCC[C@H]1OB(O)C[C@H]2C1=C(COc1ccccc1)C[C@H]1C(=O)N(C)C(=O)[C@H]12` yielded a composite z-score of -0.544.
With `C=C(CCCC)C(=O)CC[C@H](OC(C)=O)c1cccc(OCCO)c1` the composite z-score was -0.0976.
Work on `CCCCC(O)C1C=CC2C(=O)N(c3ccccc3)C(=O)C2N1Nc1ccccc1F` (stereo unspecified) yielded a composite z-score of 0.744.
Compound `CN(C)CCCCCCNC(=O)[C@@H]1C[C@@H]2C(=O)N[C@@H](CCCCN)C(=O)N2[C@@H]1c1cccc(OCCO)c1` has a composite z-score of 0.944.
With `O=C(NCc1ccccc1)[C@@H]1c2ccccc2C(=O)N(CC23CC4CC(CC(C4)C2)C3)[C@H]1c1ccc(CO)cc1` the composite z-score was 0.794.
`COc1ccc(C(=O)Nc2ccc(CN3C(=O)[C@@]4(O[C@@H](CCn5cc([C@H](O)c6ccccc6)nn5)[C@H]([Si](C)(C)c5ccc(OC)cc5)[C@H]4C)c4ccccc43)cc2)cc1` was tested, and the composite z-score was 0.216.
Work on `C=C/C=C/[C@H]1C(=C)CN([C@@H](Cc2ccccc2)C(=O)OC)[C@@H]1[C@H](O)Cc1ccccc1` yielded a composite z-score of 0.497.
`CCCCCN1CC=CC23O[C@@H]4/C=C\CCCOC(=O)C4[C@H]2C(=O)N(C(CO)C(C)C)[C@@H]3C1=O` (stereo partly specified) gave a composite z-score of 0.0798.
For `CS(=O)(=O)CCOC(=O)C1=CC(CCCO)=CC(c2ccc(CN3CCCC3)cc2)N(Cc2cc3c(cc2Br)OCO3)C=C1C(=O)OCCS(C)(=O)=O` (stereo unspecified), the composite z-score was 0.732.
Work on `C=CC[C@]1(C(=O)NCCCOC)N=C(c2ccc(OCCCO)cc2)O[C@H]1c1ccccc1N=[N+]=[N-]` yielded a composite z-score of 0.707.
Work on `[N-]=[N+]=NCc1ccccc1[C@@H]1OC(c2ccc(OCCCO)cc2)=N[C@]1(CCS(=O)(=O)c1ccccc1)C(=O)NCc1ccccc1` yielded a composite z-score of 0.838.
`CCCC=C(CCC)[C@@H](NC(=O)Oc1ccc(F)cc1)c1ccc(C(=O)OC)cc1` was tested, and the composite z-score was 0.302.
`CCCCCN1CC=CC23O[C@@H]4/C=C\CCCOC(=O)C4[C@H]2C(=O)N(CCCO)[C@@H]3C1=O` (stereo partly specified) was tested, and the composite z-score was 0.772.
In the case of `CC(C)(C)OC(=O)CC[C@@]1(C(N)=O)N=C(c2ccc(OCCCO)cc2)O[C@@H]1c1ccccc1`, the composite z-score is reported as 0.355.
With `C=C(COC)/C(=C/C[C@H](OC(=O)c1ccncc1)c1ccc(OCCO)cc1)c1cnc2ccccc2c1` the composite z-score was 0.791.
`CCCCC=C[C@@H](NC(=O)Oc1cccc(C(F)(F)F)c1)c1ccccc1` showed a composite z-score of 0.168.
For `O=C1[C@H]2C=C(Br)[C@H](C[C@@H]2c2ccccc2)[C@@]12CO2`, the composite z-score was 0.31.
With `CC(C)(C)OC(=O)CC[C@]1(C(=O)NCC(O)CO)COC(c2ccc(OCCCO)cc2)=N1` (stereo partly specified) the composite z-score was 0.151.
With `COc1cc2c(cc1O)C(C1CC1)N(Cc1cc3c(cc1Br)OCO3)CC2` (stereo unspecified) the composite z-score was 0.479.
Work on `C=CCNC(=O)[C@@H]1[C@H]2C(=O)O[C@H](c3ccccc3)[C@H](c3ccccc3)N2[C@H](c2ccc(OCCO)cc2)[C@@]12C(=O)Nc1ccc(C#Cc3ccc(OC)cc3)cc12` yielded a composite z-score of 0.792.
With `COC(=O)[C@@]1(Cc2ccc(F)cc2)[C@H]2c3cc(C(=O)N4CCCC4)n(Cc4cc(C)n(C)n4)c3C[C@H]2CN1C(=O)c1ccccc1` the composite z-score was 0.759.
With `CC(C)c1ccc(NN2C(C(O)c3cc(C(F)(F)F)cc(C(F)(F)F)c3)C=CC3C(=O)N(c4ccccc4)C(=O)C32)cc1` (stereo unspecified) the composite z-score was 0.641.
